Laboratory results published in PubChem BioAssay (Tox21).
Active and inactive are the calls of the source. Calls come from the whole dose curve; as a rule, active = well fitted inhibition curve with a large enough effect in the repeat runs (not every such curve was filed as active); inconclusive = weak or mixed curves; inactive = flat fitted curve, though single readings scatter.

Biological target: Thyrotropin-releasing hormone receptor (Homo sapiens) (UniProt P34981)
Experiment: qHTS assay to identify small molecule antagonists of the thyrotropin-releasing hormone receptor (TRHR) signaling pathway (AID 1346877)
Details: TRHR-HEK293, TRH-induced calcium fluorescence, antagonist mode; series mostly up to 51.3 µM
Source text: National Center for Advancing Translational Sciences [NCATS]
NIH Chemical Genomics Center [NCGC]
U.S. Environmental Protection Agency [EPA]
National Institutes of Environmental Health Sciences [NIEHS]
National Toxicology Program [NTP]
U.S. Food and Drug Administration [FDA]
Thyrotropin-releasing hormone (TRH) receptor (TRHR) is a G-protein-coupled receptor which binds the tripeptide thyrotropin releasing hormone. TRHR is found in the brain and, when bound by TRH, acts (through phospholipase C) to increase intracellular inositol trisphosphate. It plays a crucial role in the anterior pituitary where it controls the synthesis and secretion of thyroid stimulating hormone and prolactin. The TRHR-Hek293 assay is a cell-based assay, and it has the potential to screen G protein-coupled receptors. A compound/drug can either activate (agonist) or suppress (antagonist) GPCRs that can be monitored by levels of intracellular calcium. In this assay, the Tox21 10K compound library was screened to identify potential TRHR antagonists.
Tox21 Assay Protocol Summary:
The TRHR-Hek293 cells were dispensed at 1500cells/4uL/well in 1536-well black-clear bottom plates using a Multidrop dispenser. After the assay plates were incubated at a 37 C/5% CO2 incubator for 18 hours, 4 uL of Dye-Loading Solution was added to each well. The plates were incubated at 37 C for 2 hours. For agonist mode, 23 nL of compounds dissolved in DMSO, positive controls or DMSO only was transferred to the assay plate by a pin tool. The fluorescence intensity in the plates was measured using FDSS 7000EX kinetic plate reader for 3 min at 1 sec intervals. For antagonist mode, 23 nL of compounds dissolved in DMSO, positive controls or DMSO only was transferred to the assay plate by a pin tool. After 5 min incubation at room temperature, 1 uL of TRH was added on the top of the cell/compound mixtures to achieve a final agonist concentration of 1 nM. The fluorescence intensity in the plates was measured using FDSS 7000EX kinetic plate reader for 3 min at 1 sec intervals. Each test compound was measured at 15 concentrations and in triplicates.
% is set by controls: 0 for no effect and ±100 for the full control effect.

Thyrotropin-releasing hormone receptor (Homo sapiens), sequence (P34981 whole entry, looked up): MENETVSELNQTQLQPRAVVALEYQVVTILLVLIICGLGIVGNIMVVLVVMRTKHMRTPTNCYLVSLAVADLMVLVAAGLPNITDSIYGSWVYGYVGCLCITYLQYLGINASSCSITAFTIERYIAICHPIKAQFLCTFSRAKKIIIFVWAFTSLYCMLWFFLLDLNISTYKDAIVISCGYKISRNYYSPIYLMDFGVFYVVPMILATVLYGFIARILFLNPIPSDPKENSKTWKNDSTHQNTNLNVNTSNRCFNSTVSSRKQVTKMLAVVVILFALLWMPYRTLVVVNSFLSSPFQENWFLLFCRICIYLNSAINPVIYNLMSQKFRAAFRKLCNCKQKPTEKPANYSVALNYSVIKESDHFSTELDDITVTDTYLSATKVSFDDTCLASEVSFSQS

Compound	outcome	activity, negative = inhibition
OC1CCCCC1c1ccccc1 (stereo not given)	inactive	–
COc1cc(C(=O)N2CCCCCCC2)cc(OC)c1OC	inactive	–
CC(C)(C)c1ccc(O)c(O)c1	inactive	–
O=C(O)Cc1ccc(CCNS(=O)(=O)c2ccc(Cl)cc2)cc1	inactive	–
NC(=O)COCCN1CCN(C(c2ccccc2)c2ccc(Cl)cc2)CC1 (stereo not given)	inactive	–
Nc1ccc(S(=O)(=O)Nc2ccnn2-c2ccccc2)cc1	–	2.52% [at 10.5 µM] (inactive)
CC(C)CCCC(C)N (stereo not given)	inactive	–
OC(CCN1CCCCC1)(c1ccccc1)C1CC2C=CC1C2 (stereo not given)	inactive	–
CN1CC(=O)NC1=N	inactive	–
Cc1nc2c([nH]1)c(=O)n(C)c(=O)n2Cc1ccco1	inactive	–
O=c1cc(-c2ccccc2)oc2ccccc12	inactive	–
O=C1CCCC(=O)C1	inactive	–
CO[Si](CCCOCC1CO1)(OC)OC (stereo not given)	inactive	–
CCC(=O)OC(C)c1ccccc1 (stereo not given)	inactive	–
O=C[C@H](O)[C@@H](O)[C@H](O)[C@H](O)CO	inactive	–
CC(C)NCCCC1(C(N)=O)c2ccccc2-c2ccccc21	inactive	–
NCCCNCCSP(=O)(O)O	–	2.65% [at 4.65 µM] (inactive)
CCCCCOC(=O)CCCCC	inactive	–
CCc1nccnc1CC	–	3.49% [at 10.5 µM] (inactive)
CCCCCCOC(=O)CCCCC(=O)OCCCCCC	inactive	–

Compound	outcome	activity, negative = inhibition
O=S(O)CO	inactive	–
FC(F)OC(Cl)C(F)(F)F (stereo not given)	inactive	–
CN1C(=O)N(C)C(O)C1O (stereo not given)	inactive	–
CCCCOCCOCCOCCCC	inactive	–
CCO[Si](CCC1CCC2OC2C1)(OCC)OCC (stereo not given)	inactive	–
Cn1c(N)c(N=O)c(=O)n(C)c1=O	inactive	–
Cc1ccc(C#N)cc1	inactive	–
Cc1cc(O)cc2c1O[C@](C)(CCC[C@H](C)CCC[C@H](C)CCCC(C)C)CC2	inactive	–
C=CCS(=O)(=O)O	inactive	–
NS(=O)(=O)c1cc(C(=O)O)cc(N2CCCC2)c1Oc1ccccc1	inactive	–
CCOC(=O)[C@H](CCc1ccccc1)N[C@@H](C)C(=O)N1[C@H](C(=O)O)C[C@@H]2CCC[C@@H]21	inactive	–
CC(=O)N(CC(O)CO)c1c(I)c(C(=O)NCCO)c(I)c(C(=O)NCC(O)CO)c1I (stereo not given)	inactive	–
C/C=C(\C)C#N	inactive	–
C[C@H](NC(CCc1ccccc1)C(=O)O)C(=O)N1CCC[C@H]1C(=O)O (stereo not given in full)	inactive	–
COC(=O)c1ccc(C)cc1C1=NC(C)(C(C)C)C(=O)N1 (stereo not given)	inactive	–
O=c1n(CCO)c(=O)n(CCO)c(=O)n1CCO	inactive	–
NS(=O)(=O)c1cc2c(cc1Cl)NC(C1CC3C=CC1C3)NS2(=O)=O (stereo not given)	inactive	–
CCN(Cc1ccncc1)C(=O)C(CO)c1ccccc1 (stereo not given)	inactive	–
COCCCOCCCOC	inactive	–
CCCCCCCCCCCC	inactive	–
